Measured values as given in PubChem BioAssay (NCI).
About 83,000 compounds went through this panel and 20% of them were active in at least one assay; those are over-represented in the sample as a whole.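 Each cell line was grown in a 96-well plate and treated with one concentration of compound for 48 hours. Values below 10 were considered active.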 The source made the active and inactive calls.

The compounds below were run on HOP-62 NSCLC (assay: NCI-60 one-dose screen, 48 h (100 = growth as untreated, 0 = no growth, -100 = all killed)). Conditions: 10 µM unless noted.
Procedure: Growth inhibition of the HOP-62 human Non-Small Cell Lung tumor cell line is measured as a screen for anti-cancer activity. Cells are grown in 96 well plates and exposed to the test compound for 48 hours. Compounds are tested at a single concentration, which is 10^-5 M for most compounds. The reported endpoint is percent growth (GI% or GIPRCNT), where numbers from 0 - 100% represent growth inhibition, and numbers from -100% - 0 represent cell death. For example, a value of 40 represents 60% growth inhibition. A value of 0 means no net growth occurred over the course of the experiment. A value of -40 indicates 40% of cells at the beginning of the experiment died by the end of the experiment. A value of -100 means all cells are dead at the end of the experiment.
NCI-60 Human Tumor Cell Lines Screen was performed using the standard one-dose NCI protocol, which is described in more detail at https://dtp.cancer.gov/discovery_development/nci-60/default.htm.
Compounds with GIPRCNT values below 10 were considered active. Activity score was based on GIPRCNT using the following formula: […]
Score is 0 for GIPRCNT values of 100 or above, 50 for GIPRCNT values of 0, and 100 for GIPRCNT values of -100.

Question: Which growth does the source give for CNCCCOc1c(Br)cc(CCNC(=O)/C(Cc2ccc(OC)c(Br)c2)=N/O)cc1Br here?
Answer: 67.5% (inactive)

Question: COc1ccc(-c2[nH]c3ccccc3c2/C=C(\C#N)S(=O)(=O)c2ccccc2)cc1 was tested. Which growth did it give?
Answer: 35.5% (inactive)

Question: How did the growth turn out when Cc1cccc(CC(=O)c2ccccc2)n1 was run?
Answer: 78.4% (inactive)

Question: How did the growth turn out when NC(=O)C1=C[C@H]2[C@H]3C=C[C@@]2(O)C(=O)O[C@@H]3O1 was run?
Answer: 82.3% (inactive)

Question: O=C(/C=C/c1ccccc1)Oc1ccc(/C=C/c2cc(OC(=O)/C=C/c3ccccc3)cc(OC(=O)/C=C/c3ccccc3)c2)cc1 was tested. Which growth did it give?
Answer: 82.9% (inactive)

Question: Which growth does the source give for Nc1nc(=S)ss1 here?
Answer: 97.3% (inactive)

Question: For FC(F)(F)c1cccc([Si](F)(c2cccc(C(F)(F)F)c2)c2cccc(C(F)(F)F)c2)c1, which growth is on record?
Answer: 90.2% (inactive)

Question: For CCN(CC)CCC(C(=O)O)(c1ccccc1)c1ccccc1, which growth is on record?
Answer: 86.5% (inactive)

Question: Which growth does the source give for O=C(O)c1cc2ccccc2cc1Nc1ccccc1 here?
Answer: 82.3% (inactive)

Question: With NS(=O)(=O)c1ccc(-n2nc(-c3ccc(Cl)cc3)ccc2=O)cc1 as the compound, how does the growth read?
Answer: 94.3% (inactive)

Question: With O=C(Nc1ccc(-n2ccc3c(NC(=O)c4ccccc4)ncnc32)cc1)c1ccc(Cl)c(C(F)(F)F)c1 as the compound, how does the growth read?
Answer: 45.6% (inactive)

Question: Which growth does the source give for CC(=O)Cc1cccnc1 here?
Answer: 108% (inactive)

Question: COc1cc2c(cc1OCCCCC(=O)Nc1ccc(-c3nc4ccccc4s3)cc1)N=C[C@@H]1CCCN1C2=O was tested. Which growth did it give?
Answer: -2.65% (active)

Question: For COc1cc(NC(C)CCCN2C(=O)c3ccccc3C2=O)c2ncccc2c1OC (stereo not given), which growth is on record?
Answer: 80.7% (inactive)

Question: Which growth does the source give for Nc1n[nH]c2cccc(C#Cc3cccc(NC(=O)c4cccc(C(F)(F)F)c4)c3)c12 here?
Answer: 28.3% (inactive)

Question: With COc1cc2c(/C=C3/C(=O)Nc4ccc(O)cc43)c(Cl)n(Cc3cc(OC)c(OC)c(OC)c3)c2cc1C as the compound, how does the growth read?
Answer: 40.1% (inactive)

Question: With Cc1cc(N2CCOCC2)nc(N(CCNc2ccnc3cc(Cl)ccc23)Cc2ccco2)n1 as the compound, how does the growth read?
Answer: 36.5% (inactive)

Question: With COC1OCC(OS(=O)(=O)c2ccc(C)cc2)C(OC(=O)c2ccccc2)C1OC(=O)c1ccccc1 (stereo not given) as the compound, how does the growth read?
Answer: 42.2% (inactive)

Question: With COc1ccc(-c2nn(-c3ccc(NC(=O)Nc4ccc(Cl)c(Cl)c4)cc3)cc2-c2ccncc2)cc1Cl as the compound, how does the growth read?
Answer: 20.7% (inactive)

Question: For O=C(O)c1cn(C2CC2)c2cc(N3CCN(C(=O)CSc4nc(NS(=O)(=O)c5ccccc5)cc(=O)[nH]4)CC3)c(F)cc2c1=O, which growth is on record?
Answer: 116% (inactive)

Question: NC(N)=N/N=C/c1ccc([N+](=O)[O-])cc1 was tested. Which growth did it give?
Answer: 104% (inactive)

Question: How did the growth turn out when Cl[C@@H]1CCO[C@H](c2cc3ccccc3c3ccccc23)C1 was run?
Answer: 98.8% (inactive)

Question: How did the growth turn out when Nc1ccc(S(=O)(=O)Nc2cc(I)cc(I)c2)cc1 was run?
Answer: 91.1% (inactive)

Question: How did the growth turn out when CNC(=O)NN was run?
Answer: 94.7% (inactive)

Question: With COc1cc(NS(C)(=O)=O)ccc1Cc1c2ccccc2nc2ccccc12 as the compound, how does the growth read?
Answer: -13.9% (active)

Question: How did the growth turn out when N#Cc1c(N)nc(Cl)c(C#N)c1C(=O)c1ccccc1 was run?
Answer: 69.4% (inactive)

Question: Which growth does the source give for Nc1nc(Cl)cc(NCc2ccc(CNc3cc(Cl)nc(N)n3)cc2)n1 here?
Answer: 48.8% (inactive)

Question: How did the growth turn out when Cc1cn(-c2nc3c(c(NCc4ccccc4)n2)COCC3)c2cccc(C(N)=O)c12 was run?
Answer: 76.3% [0.5 µM] (inactive)

Question: How did the growth turn out when CC(C)CNCC(=O)Nc1ccc(Cc2ccc(NC(=O)CNCC(C)C)cc2)cc1 was run?
Answer: 59.1% (inactive)

Question: With O=C(Nc1ccc(-n2ccc3c(NC(=O)c4ccccc4)ncnc32)cc1)Nc1ccc(Cl)c(C(F)(F)F)c1 as the compound, how does the growth read?
Answer: 20.1% (inactive)

Question: COc1ccccc1NC(=O)COc1ccc(/C=C2/Oc3cc4occc4c(OC)c3C2=O)cc1OC was tested. Which growth did it give?
Answer: 101% (inactive)

Question: For Cc1cc(Nc2ccc(Cl)c(Cl)c2)nc(N)n1, which growth is on record?
Answer: 98.3% (inactive)

Question: How did the growth turn out when CN(C)CCCOc1c(Br)cc(/C=C/C(=O)N(C)CCc2cc(Br)c(OCCCN(C)C)c(Br)c2)cc1Br was run?
Answer: 82.3% (inactive)

Question: How did the growth turn out when O=C(Cn1c2ccccc2c2ccncc21)N/N=C\c1ccc2ccccc2c1 was run?
Answer: 19.8% (inactive)

Question: With O=C(NCCNc1nccc(-c2c(-c3cccc(O)c3)nc3sccn23)n1)c1cc(N2CCOCC2)cc(C(F)(F)F)c1 as the compound, how does the growth read?
Answer: 136% (inactive)

Question: With CCOC(=O)c1noc2c1CCc1cn(Cc3cc(OC)cc(OC)c3)cc1-2 as the compound, how does the growth read?
Answer: 95.6% (inactive)

Question: With [2H]c1nc(Nc2ncc(F)c(-c3cc(F)c4nc(C)n(C(C)C)c4c3)n2)c([2H])c([2H])c1CN1CCN(CC)CC1 as the compound, how does the growth read?
Answer: 51.2% (inactive)

Question: O=[N+]([O-])c1ccccc1NC1c2ccccc2Oc2ccccc21 was tested. Which growth did it give?
Answer: 70% (inactive)

Question: Cc1cc(-c2ccccc2)nc2ccccc12 was tested. Which growth did it give?
Answer: 79.8% (inactive)

Question: COc1cc(C(=O)NNC(=O)c2ccccc2C(=O)O)cc(OC)c1OC was tested. Which growth did it give?
Answer: 51.6% (inactive)
